PI5P4Ka inh = qHTS for Inhibitors of phosphatidylinositol 5-phosphate 4-kinase (PI5P4K). Phosphatidylinositol 5-phosphate 4-kinase type-2 alpha (Homo sapiens), P48426. PI5P4Kalpha enzyme, ADP-Glo luminescence, 60 min; stronger effect = lower value. max response, %. actives 1.2% (n = 330,000). AID 652105, 2013; active = max response of -50% or lower; inconclusive = between -30% and -50%; inactive = -30% or higher; note: value at the top dose of about 77 µM; % is set by controls: 0 for no effect and ±100 for the full control effect
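Luminescence from ADP-Glo served as readout of PI5P4Kalpha activity in a qHTS format. Reaction: enzyme, substrate, compound, ATP at 5 microM final, 60 min at RT.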
Pol iota inh = qHTS for Inhibitors of Polymerase Iota | Pol iota fluorescent replication assay, 10 min | actives 1% (n = 390,000) | AID 588590, 2011 | Potency, µM (highest dose often 115 µM), without a hit: at the highest dose activity, negative = inhibition, most hits filed as inhibitors; note: potency is the fitted concentration of half-maximal effect
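Fluorescent replication assay read twice, at 0 min and 10 min after adding 50 nM (final) substrate. Enzyme (10 nM) and compounds were first incubated 15 min at room temperature; enzyme-free buffer wells were negative controls.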
POLK inh = qHTS for Inhibitors of Polymerase Kappa; purified Pol kappa, fluorescent DNA synthesis assay, 10 min; actives 0.53% (n = 400,000); Potency, µM (top dose mostly 107 µM), for inactives: at the top dose activity, negative = inhibition, actives largely listed as inhibitors; note: potency is the fitted concentration of half-maximal effect; % is set by controls: 0 for no effect and ±100 for the full control effect
Target sequence (Q9UBT6 whole entry, looked up): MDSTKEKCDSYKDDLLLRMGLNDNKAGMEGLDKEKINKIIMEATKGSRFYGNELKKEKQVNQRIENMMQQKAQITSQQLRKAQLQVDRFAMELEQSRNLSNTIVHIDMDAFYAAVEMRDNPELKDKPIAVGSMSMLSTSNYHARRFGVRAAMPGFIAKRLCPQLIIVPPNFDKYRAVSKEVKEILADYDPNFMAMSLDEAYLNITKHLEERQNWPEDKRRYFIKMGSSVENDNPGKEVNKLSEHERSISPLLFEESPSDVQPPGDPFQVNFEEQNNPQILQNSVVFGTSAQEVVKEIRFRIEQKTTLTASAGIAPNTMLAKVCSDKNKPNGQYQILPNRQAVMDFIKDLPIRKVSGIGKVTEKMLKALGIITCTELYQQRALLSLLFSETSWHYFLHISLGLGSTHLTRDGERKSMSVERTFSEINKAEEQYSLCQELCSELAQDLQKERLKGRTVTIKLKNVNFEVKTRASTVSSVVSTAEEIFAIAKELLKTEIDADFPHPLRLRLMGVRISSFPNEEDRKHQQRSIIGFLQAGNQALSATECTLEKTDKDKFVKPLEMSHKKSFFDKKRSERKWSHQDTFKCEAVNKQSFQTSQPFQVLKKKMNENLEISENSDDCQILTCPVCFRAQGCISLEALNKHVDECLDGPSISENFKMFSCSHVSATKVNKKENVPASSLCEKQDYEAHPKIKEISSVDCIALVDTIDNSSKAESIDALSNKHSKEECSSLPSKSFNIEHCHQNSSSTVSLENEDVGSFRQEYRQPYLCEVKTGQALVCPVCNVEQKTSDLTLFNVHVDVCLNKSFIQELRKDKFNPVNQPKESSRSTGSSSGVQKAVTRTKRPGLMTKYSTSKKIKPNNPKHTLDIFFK
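Readout: fluorescence, taken kinetically at 0 and 10 min. Conditions: 10 nM Pol kappa, 15 min RT compound preincubation, 50 nM substrate final. Controls: enzyme-free buffer wells.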
WRN helicase inh = qHTS for Inhibitors of WRN Helicase; Bifunctional 3'-5' exonuclease/ATP-dependent helicase WRN (Homo sapiens), Q14191; WRN helicase unwinding, fluorescent forked duplex, kinetic; Potency, µM (highest dose often 114 µM), for inactives: at the highest dose activity change, negative = inhibition, hits mostly inhibitors; actives 0.46% (n = 360,000); note: potency is the fitted concentration of half-maximal effect; % is set by controls: 0 for no effect and ±100 for the full control effect; nearly all actives have a fitted effect of over 55% in size
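WRN at 20 nM final was preincubated with compound for 15 min at room temperature; reaction started with 100 nM forked duplex oligonucleotide carrying fluorophore and quencher plus 2 mM ATP (final). Unwinding followed kinetically by red fluorescence (ex 525/em 598 nm).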
Pol beta inh = qHTS Assay for Inhibitors of DNA Polymerase Beta. Potency, µM (titrated, usually from 114 µM), for inactives: top-dose activity change, negative = inhibition, hits mostly inhibitors. Pol beta primer extension/strand displacement, fluorescence kinetic. AID 485314, 2010. P06746. actives 1.3% (n = 340,000); note: potency is the fitted concentration of half-maximal effect; % is set by controls: 0 for no effect and ±100 for the full control effect
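Pol beta (10 nM) and compounds were preincubated 15 min at room temperature, then 50 nM substrate (final) started primer extension/strand displacement. Reads were taken at 0 and 10 min; concentration-response data were fitted to a four-parameter Hill equation.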
Pol eta inh = qHTS for Inhibitors of Polymerase Eta. actives 1.2% (n = 390,000). AID 588591, 2011. recombinant Pol eta, fluorescent DNA replication assay. Potency, µM (titrated, usually from 114 µM), without a hit: at the top dose activity change, negative = inhibition, hits mostly inhibitors. DNA polymerase eta (Homo sapiens), Q9Y253; note: potency is the fitted concentration of half-maximal effect; % is set by controls: 0 for no effect and ±100 for the full control effect
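Pol eta (10 nM) was preincubated with compounds for 15 min at room temperature, after which fluorescent replication substrate (50 nM final) was added to start the reaction. Fluorescence was read kinetically at 0 and 10 min.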
ADP-Glo counter = qHTS for Inhibitors of PI5P4K: ADP-Glo counter assay | 1,100 tested, under 10 active | ADP-Glo detection counter-screen, luciferase luminescence, no enzyme | Potency, µM (highest dose often 76.9 µM), inactives show at the highest dose activity change, negative = inhibition, usual class: inhibitors | shares compounds with PI5P4Ka inh
Numbers without * were called inactive; [ ] = another dose, or the depositor's remark. A selection: hits, their analogues and other compounds. The true share with any hit is near 2.8%. Unless noted, calls come from the whole dose curve; as a rule, active = well fitted curve in the direction sought with a large enough effect; inconclusive = small, poorly fitted or top-dose-only effect, or another doubt; inactive = no such curve, though single readings can be large; an effect the other way counts as inactive or inconclusive.

What do the screens show for `CCCCCNC(=O)C(c1cc2ccccc2o1)n1c(=O)c(-c2ccco2)nc2ccccc21` (stereo not drawn)?
PI5P4Ka inh: -108.3*; WRN helicase inh: inconclusive; ADP-Glo counter: -6.8%

What do the screens show for `CCc1ccc2occ(CC(=O)N(Cc3ccccc3)C3CCS(=O)(=O)C3)c2c1` (stereo not drawn)?
Pol iota inh: 7.9%; POLK inh: -5.7%; Pol beta inh: -8.1%; Pol eta inh: -25.9%

Results for CS(=O)(=O)Nc1ccc(C2=NN(C(=O)c3ccco3)C(c3ccc(F)cc3)C2)cc1 (stereo not drawn) ?
PI5P4Ka inh: -55.9*; Pol iota inh: -29.5%; POLK inh: -5.1%; WRN helicase inh: -23.4%; Pol beta inh: -7.9%; Pol eta inh: -12.0%; ADP-Glo counter: -4.8%

How did CCOC(=O)[C@]12CCC=C1N(Cc1cccc3ccccc13)C(=O)[C@H](CC(=O)NCc1ccc(C)o1)C2 do in these assays?
PI5P4Ka inh: -27.9; WRN helicase inh: -13.4%

What do the screens show for `Cc1ccc2[nH]c(CSc3nnc(NC(=O)c4ccc(Cl)cc4)s3)cc(=O)c2c1`?
Pol iota inh: -7.1%; POLK inh: -12.8%[60.1 µM]; Pol beta inh: -13.6%; Pol eta inh: 8.0%

How did O=C(CSc1nccn1-c1cccc(Cl)c1)Nc1ccc2c(c1)OCO2 do in these assays?
Pol iota inh: 20.0%; POLK inh: -8.9%[60.1 µM]; Pol beta inh: -9.9%; Pol eta inh: -1.5%

Results for Cc1ccc(NC(=O)c2cc(NC(=O)c3ccccc3C(=O)O)ccc2N2CCCCC2)cc1 ?
PI5P4Ka inh: -51.7*; Pol iota inh: 12.5%; POLK inh: -1.2%; WRN helicase inh: -5.4%; Pol beta inh: -18.9%; Pol eta inh: -19.3%; ADP-Glo counter: -3.4%

How did COc1cc(C2CC(=O)N3CN(Cc4ccco4)CSC3=C2C#N)ccc1OCc1ccccc1 (stereo not drawn) do in these assays?
PI5P4Ka inh: -59.3*; Pol iota inh: -28.6%; POLK inh: -35.1%; WRN helicase inh: -21.1%; Pol beta inh: -1.2%; Pol eta inh: -15.0%; ADP-Glo counter: 3.0%

Results for COCc1c(C(=O)N2CCc3ccccc32)oc2ccccc12 ?
PI5P4Ka inh: -77.4*; Pol iota inh: 79.4µM*; POLK inh: inconclusive; WRN helicase inh: -1.5%[11.6 µM]; Pol beta inh: -11.4%; Pol eta inh: -98.1%; ADP-Glo counter: 0.0%

Results for Cc1cccc(-n2c(=S)[nH]c3sc4c(c3c2=O)CCc2ccccc2-4)c1 ?
PI5P4Ka inh: -77.0*; Pol iota inh: 64.3%; POLK inh: -24.6%; WRN helicase inh: inconclusive; Pol beta inh: 5.2%; Pol eta inh: -8.0%; ADP-Glo counter: 0.1%

Results for COCCn1c(C)cc(C(=O)COC(=O)c2cncc(Br)c2)c1C ?
PI5P4Ka inh: -0.5; Pol iota inh: 11.8%; POLK inh: -3.5%; WRN helicase inh: -16.5%; Pol beta inh: -20.7%; Pol eta inh: -0.1%

How did O=C(c1ccc(Br)cc1)c1cc2ccc(O)cc2oc1=O do in these assays?
PI5P4Ka inh: -62.7*; Pol iota inh: 10.0%; POLK inh: -5.9%; WRN helicase inh: -15.0%; Pol beta inh: -1.9%; Pol eta inh: 4.2%; ADP-Glo counter: -5.1%

What do the screens show for `COc1ccc(-c2nc(SCCOc3cc(C)ccc3C(C)C)n3[nH]c(=O)cc3n2)cc1`?
Pol iota inh: 9.9%; POLK inh: 14.9%; Pol beta inh: 13.0%; Pol eta inh: -2.6%

What do the screens show for `O=C1/C(=C/c2ccco2)Cc2ccccc21`?
PI5P4Ka inh: -3.9; Pol iota inh: inconclusive; POLK inh: inconclusive; WRN helicase inh: -17.4%; Pol beta inh: inconclusive; Pol eta inh: -4.3%

What do the screens show for `Cc1cccc(NC(=O)CCn2cnnn2)c1C`?
Pol iota inh: -20.8%; POLK inh: -4.0%; Pol beta inh: 17.4%; Pol eta inh: -0.5%

How did CCOc1ccc(OCc2ccc(C(=O)N3CCOCC3)cc2)cc1 do in these assays?
PI5P4Ka inh: -53.7*; Pol iota inh: -1.6%; POLK inh: -5.2%; WRN helicase inh: 0.5%; Pol beta inh: 1.4%; Pol eta inh: -15.8%; ADP-Glo counter: -4.8%

How did COCCn1c(SCC(=O)Nc2cccc(S(N)(=O)=O)c2)nc2cc(Cl)ccc2c1=O do in these assays?
PI5P4Ka inh: -63.0*; Pol iota inh: 51.1%; POLK inh: -4.6%; WRN helicase inh: inconclusive; Pol beta inh: 57.8%; Pol eta inh: -1.1%; ADP-Glo counter: -3.4%

Results for CCC1=NN2C(=N)/C(=C\c3ccc(OCCOc4ccccc4)c(OC)c3)C(=O)N=C2S1 ?
Pol beta inh: -0.7%

How did Cc1cc(C)cc(N2C(=O)c3nccnc3C2=O)c1 do in these assays?
PI5P4Ka inh: 4.2; Pol iota inh: 8.6%; POLK inh: 3.6%; WRN helicase inh: 2.2%; Pol beta inh: 2.4%; Pol eta inh: -12.7%

What do the screens show for `COCCn1c(SCC(=O)Nc2cccnc2Cl)nc2cc(Cl)ccc2c1=O`?
PI5P4Ka inh: 7.4; Pol iota inh: 9.1%; POLK inh: -13.4%; WRN helicase inh: -1.1%; Pol eta inh: -0.7%

How did O=C(NCCO)c1cc2ccccc2cc1O do in these assays?
Pol iota inh: -6.1%; POLK inh: 1.9%; WRN helicase inh: -6.4%; Pol beta inh: -12.2%; Pol eta inh: -7.4%

Results for O=C1C(=O)N(C2CCN(C(=O)c3cccc(Cl)c3)CC2)CCN1Cc1ccc(F)cc1 ?
Pol iota inh: 27.9%; POLK inh: -2.6%; Pol beta inh: 14.7%; Pol eta inh: -13.2%

How did Cn1nnnc1Sc1ncnc2scc(-c3ccccc3C(F)(F)F)c12 do in these assays?
Pol iota inh: -9.1%; POLK inh: 6.4%; Pol eta inh: -4.4%; ADP-Glo counter: 1.9%

How did CC1=NN(c2nc(-c3ccc(Cl)cc3)cs2)C(=O)C1 do in these assays?
PI5P4Ka inh: -66.7*; Pol iota inh: inconclusive; POLK inh: 50.1µM*; WRN helicase inh: inconclusive; Pol beta inh: 35.5µM*; Pol eta inh: 44.7µM*; ADP-Glo counter: -7.6%

How did COCCCNC(=O)C1CCN(Cc2cc3ccccc3n2Cc2cccc(C)c2)CC1 do in these assays?
Pol iota inh: 17.3%; POLK inh: -5.8%[60.1 µM]; Pol beta inh: 12.1%; Pol eta inh: -18.4%

What do the screens show for `C#CCOCCOCCOCCNc1nc(N2CCN(C(=O)CCCCCCCCCCNC(=O)[C@H](CCCCN)n3cc(CCCC(=O)O)nn3)CC2)nc(N2CCN(C(=O)CCCCCCCCCCNC(=O)[C@H](CCCN=C(N)N)n3cc(C[C@@H](C)CC)nn3)CC2)n1`?
PI5P4Ka inh: inconclusive; Pol iota inh: -6.1%; POLK inh: 11.7%; WRN helicase inh: inconclusive; Pol eta inh: inconclusive

Screens: PubChem, National Center for Advancing Translational Sciences (NCATS)
